Assay results as given in PubChem BioAssay.
A number with no mark means an inactive call. How the calls were made is not given here.

What follows are molecules tested against Pantothenate synthetase (Mycobacterium tuberculosis (strain ATCC 25618 / H37Rv)) (UniProt P9WIL5) (assay: Coupled enzyme confirmation of inhibitors against recombinant Mtb PanC (AID 375;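 further: 0% = full reaction with vehicle and 100% = no enzyme background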)). Conditions: coupled enzyme assay; at 10 µM, active compounds read high.
Pantothenate synthetase (Mycobacterium tuberculosis (strain ATCC 25618 / H37Rv)), sequence (P9WIL5 whole entry, looked up): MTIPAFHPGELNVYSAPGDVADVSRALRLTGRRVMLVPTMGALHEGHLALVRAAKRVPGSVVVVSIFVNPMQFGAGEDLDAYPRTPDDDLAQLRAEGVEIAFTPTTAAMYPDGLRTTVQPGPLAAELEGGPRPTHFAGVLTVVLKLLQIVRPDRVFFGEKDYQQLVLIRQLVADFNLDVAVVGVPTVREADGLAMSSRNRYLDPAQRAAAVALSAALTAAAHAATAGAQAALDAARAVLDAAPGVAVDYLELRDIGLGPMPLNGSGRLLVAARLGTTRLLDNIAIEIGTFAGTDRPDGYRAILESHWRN

In order of rising inhibition:
1. Cc1ccc(N2C(=O)c3oc4ccccc4c(=O)c3C2c2cccc(O)c2)nc1 (stereo not given)  0%
2. Cn1ncc2c(Nc3ccccc3Br)ncnc21  0%
3. CCN(CC)CCOC(=O)c1cccc(OC)c1  0%
4. COc1ccc(NC(=O)CCS(=O)(=O)c2ccc(OC)cc2)cc1  0%
5. COc1ccc2ccccc2c1CN1CCCC(CO)C1 (stereo not given)  0%
6. CCC(=O)c1ccc(O)cc1  0%
7. O=C(CSc1nnc(-c2ccccc2)o1)N1CCN(c2ccccc2)CC1  0%
8. CCOC(=O)Cn1c(CN2CCOCC2)nc2c1c(=O)[nH]c(=O)n2C  0%
9. CCCOc1cccc(C(=O)Nc2cc(NC(=O)c3ccco3)ccc2OC)c1  0%
10. O=C(NCc1cccs1)C1CCN(S(=O)(=O)c2cccs2)CC1  0%
11. Brc1c(NC2=NCCN2)ccc2nccnc12  0%
12. CCOC(=O)Cc1nnc(NC(=O)c2ccccc2OCC)s1  0%
13. c1ccc(-c2nnc(SCc3nc4ccccc4[nH]3)o2)cc1  0%
14. CC(C)(O)C#Cc1ccc(C(=O)N2CCN(C(=O)c3ccco3)CC2)cc1  0%
15. c1ccc2c(c1)CCCC2C1=NCCN1 (stereo not given)  0%
16. COc1ccc(NC(=O)C2Cc3ccccc3C(=O)O2)cc1 (stereo not given)  0%
17. CCC1(C)Cc2c(C#N)c(N)n(N)c(=S)c2CO1 (stereo not given)  0%
18. CC(C)(C#N)Nn1cnnc1  0%
19. S=c1[nH]nc(-c2ccco2)n1-c1cccc2ccccc12  0%
20. O=C(c1cnc2sccn2c1=O)N1CCc2ccccc2C1  0%
21. Nc1nc(-c2ccc(Cl)cc2)nn1C(=O)c1cccnc1  0%
22. COc1ccc(C2=NO[C@@H]3C(=O)N(c4cccc(C)c4C)C(=O)[C@H]23)cc1OC  1%
23. COc1cc(N=c2ssnc2Cl)cc(OC)c1  1%
24. c1cn(CC2(Cn3ccnc3)COC2)cn1  1%
25. CCOC(=O)C1=C(C)N(C)C(C)=C(C(=O)OCC)C1c1cccnc1  2%
26. COc1cccc(-n2c(SCC(=O)OC(C)C)nnc2-c2cccnc2)c1  2%
27. N#Cc1c2n(c(=S)n(-c3ccccn3)c1=O)CCCCC2  2%
28. O=C(NC1CCCC1)C1CCCN(S(=O)(=O)c2cccc3cccnc23)C1 (stereo not given)  2%
29. CCOC(=O)N1CCC(O)(c2cc(C)c(C)cc2C)CC1  3%
30. CCCc1cc(=O)[nH]c(=S)[nH]1  3%
31. COc1ccc(Cn2nnnc2C(c2cccs2)N2CCOCC2)cc1 (stereo not given)  3%
32. Cc1ccc(-n2nnnc2SCC(=O)N2CCc3ccccc3C2)cc1  4%
33. CC(=O)Nc1ccc(S(=O)(=O)N2CCN(c3cc(C)nc4ccccc34)CC2)cc1  5%
34. O=C(Cn1nc(C(F)(F)F)c2c1CCCC2)NCCN1CCOCC1  5%
35. CCC(=O)N(CCCN(C)C)c1nc(-c2cc(OC)ccc2OC)cs1  6%
36. COCCc1ccc(OCC(O)CNC(C)C)cc1 (stereo not given)  6%
37. COc1ccc(Br)cc1S(=O)(=O)N1CC(C)OC(C)C1 (stereo not given)  7%
38. CCn1nc(C(=O)OCC(=O)N2CCc3ccccc32)c2ccccc2c1=O  7%
39. Oc1ccc(N2CCN(C(c3ccncc3)c3nnnn3C3CCCC3)CC2)cc1 (stereo not given)  11%
40. CC12CCC(C(=O)O)(c3nc(C#N)c(C#N)nc31)C2(C)C (stereo not given)  13%
